Laboratory results taken from PubChem BioAssay (EPA / NIEHS).
Several values for one entry are separate records, joined by “and”; a condition that tells them apart may be missing. Equal values may be shown once. Some compounds were tested as several samples or in several runs, with calls that do not always agree. Activity calls are given as the source filed them. How the source made its calls: active means hit-call score of the fitted dose curve at least 0.9, where 1 is the maximum; inactive means score below 0.9.

Legend:
[1] = read-out: Tissue plasminogen activator (tPA), PLAT (gene 5327); experiment: BSK_BE3C_tPA: BioMAP Diversity Plus: BE3C Assay for Tissue plasminogen activator (tPA) Biomarker Activity (AID 2283041); details: primary human bronchial epithelial cells; actives raise or lower the signal;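 further: tPA level quantified by ELISA one day after compound addition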
In short: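 Human primary bronchial epithelial cells were dosed with chemical and tPA biomarker levels measured by ELISA 24 hours later. Activity was fitted bidirectionally against DMSO as negative control and baseline.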

[2] = read-out: Interleukin-8 (IL8), CXCL8 (gene 3576); experiment: BSK_CASM3C_IL8: BioMAP Diversity Plus: CASM3C Assay for Interleukin-8 (IL8) Biomarker Activity (AID 2283042); details: primary human coronary artery smooth muscle cells; actives raise or lower the signal;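 further: IL-8 protein level quantified by ELISA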
[3] = read-out: Human Leukocyte Antigen - DR isotype (HLADR), HLA-DRA (gene 3122); experiment: BSK_CASM3C_HLADR: BioMAP Diversity Plus: CASM3C Assay for Human Leukocyte Antigen - DR isotype (HLADR) Biomarker Activity (AID 2283043); details: primary human coronary artery smooth muscle cells; actives raise or lower the signal;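 further: cell-surface HLA-DR protein level quantified by ELISA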
[4] = read-out: Macrophage colony-stimulating factor (MCSF), CSF1 (gene 1435); experiment: BSK_CASM3C_MCSF: BioMAP Diversity Plus: CASM3C Assay for Macrophage colony-stimulating factor (MCSF) Biomarker Activity (AID 2283044); details: primary human coronary artery smooth muscle cells; actives raise or lower the signal;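 further: M-CSF protein amount quantified by ELISA after 24 h exposure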
[5] = read-out: Low-density lipoprotein receptor (LDLR), LDLR (gene 3949); experiment: BSK_CASM3C_LDLR: BioMAP Diversity Plus: CASM3C Assay for Low-density lipoprotein receptor (LDLR) Biomarker Activity (AID 2283045); details: primary human coronary artery smooth muscle cells; actives raise or lower the signal;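 further: LDLR protein level on the cell surface quantified by ELISA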
[6] = read-out: Monocyte Chemoattractant Protein-1 (MCP1), CCL2 (gene 6347); experiment: BSK_CASM3C_MCP1: BioMAP Diversity Plus: CASM3C Assay for Monocyte Chemoattractant Protein-1 (MCP1) Biomarker Activity (AID 2283046); details: primary human coronary artery smooth muscle cells; actives raise or lower the signal;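 further: MCP-1 level quantified by ELISA 24 h after dosing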
[7] = BSK_CASM3C_Proliferation: Cell Proliferation Assessment in the BioMAP Diversity Plus: CASM3C Assay (AID 2283047); details: primary human coronary artery smooth muscle cells;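 further: sulforhodamine B total protein stain as relative cell number at 560 nm; sub-confluent cells exposed 48 h before staining; fitted both ways against DMSO so gain or loss of cell number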
[8] = read-out: Monokine induced gamma interferon (MIG), CXCL9 (gene 4283); experiment: BSK_CASM3C_MIG: BioMAP Diversity Plus: CASM3C Assay for Monokine induced gamma interferon (MIG) Biomarker Activity (AID 2283048); details: primary human coronary artery smooth muscle cells; actives raise or lower the signal;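 further: MIG protein level measured by ELISA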
[9] = read-out: serum amyloid A (SAA), SAA1 (gene 6288); experiment: BSK_CASM3C_SAA: BioMAP Diversity Plus: CASM3C Assay for serum amyloid A (SAA) Biomarker Activity (AID 2283049); details: primary human coronary artery smooth muscle cells; actives raise or lower the signal;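 further: SAA protein level quantified by ELISA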
[10] = BSK_CASM3C_SRB: Viability Assessment in the BioMAP Diversity Plus: CASM3C Assay (AID 2283050); details: primary human coronary artery smooth muscle cells
[11] = read-out: Thrombomodulin, THBD (gene 7056); experiment: BSK_CASM3C_Thrombomodulin: BioMAP Diversity Plus: CASM3C Assay for Thrombomodulin Biomarker Activity (AID 2283051); details: primary human coronary artery smooth muscle cells; actives raise or lower the signal;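 further: thrombomodulin protein level measured by ELISA 24 h after dosing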
[12] = read-out: Tissue Factor, F3 (gene 2152); experiment: BSK_CASM3C_TissueFactor: BioMAP Diversity Plus: CASM3C Assay for Tissue Factor Biomarker Activity (AID 2283052); details: primary human coronary artery smooth muscle cells; actives raise or lower the signal;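 further: cell surface tissue factor protein level read by ELISA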
[13] = read-out: Interferon-gamma inducible Protein 10 (IP10), CXCL10 (gene 3627); experiment: BSK_hDFCGF_IP10: BioMAP Diversity Plus: hDFCGF Assay for Interferon-gamma inducible Protein 10 (IP10) Biomarker Activity (AID 2283053); details: primary human foreskin fibroblasts; actives raise or lower the signal
In short: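 Human foreskin fibroblast primary cells (hDFCGF system) were dosed with chemical and assayed at 24 h; IP-10 measured by ELISA. Activity fitted bidirectionally relative to DMSO negative control as baseline.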

[14] = read-out: Urokinase-type plasminogen activator receptor (uPAR), PLAUR (gene 5329); experiment: BSK_CASM3C_uPAR: BioMAP Diversity Plus: CASM3C Assay for Urokinase-type plasminogen activator receptor (uPAR) Biomarker Activity (AID 2283054); details: primary human coronary artery smooth muscle cells; actives raise or lower the signal;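 further: cell-surface uPAR protein level quantified by ELISA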
[15] = read-out: Vascular cell adhesion molecule 1 (VCAM1), VCAM1 (gene 7412); experiment: BSK_CASM3C_VCAM1: BioMAP Diversity Plus: CASM3C Assay for Vascular cell adhesion molecule 1 (VCAM1) Biomarker Activity (AID 2283055); details: primary human coronary artery smooth muscle cells; actives raise or lower the signal;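 further: VCAM-1 protein level quantified by ELISA on the cells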
[16] = read-out: Epidermal growth factor receptor (EGFR), EGFR (gene 1956); experiment: BSK_hDFCGF_EGFR: BioMAP Diversity Plus: hDFCGF Assay for Epidermal growth factor receptor (EGFR) Biomarker Activity (AID 2283057); details: primary human foreskin fibroblasts; actives raise or lower the signal
In short: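 Primary human foreskin fibroblasts were exposed to compound for 24 h, after which cell-surface EGFR was quantified by ELISA. Activity was fitted bidirectionally against the DMSO negative control as baseline.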

[17] = read-out: Macrophage colony-stimulating factor (MCSF), CSF1 (gene 1435); experiment: BSK_hDFCGF_MCSF: BioMAP Diversity Plus: hDFCGF Assay for Macrophage colony-stimulating factor (MCSF) Biomarker Activity (AID 2283060); details: primary human foreskin fibroblasts; actives raise or lower the signal
In short: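 Human foreskin fibroblast primary cultures; M-CSF measured by ELISA 24 hours after chemical dosing. Bidirectional fitting relative to DMSO, with overt cytotoxicity tracked by parallel SRB total-protein staining (0.1% SRB, 10% TCA fixation, 560 nm).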

[18] = read-out: Interleukin-8 (IL8), CXCL8 (gene 3576); experiment: BSK_hDFCGF_IL8: BioMAP Diversity Plus: hDFCGF Assay for Interleukin-8 (IL8) Biomarker Activity (AID 2283058); details: primary human foreskin fibroblasts; actives raise or lower the signal
In short: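 Primary human foreskin fibroblasts (hDFCGF system) dosed with chemical; IL-8 measured by ELISA 24 hours later. Bidirectional curve fitting relative to DMSO baseline; cytotoxicity tracked in parallel cultures by SRB total protein staining.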

[19] = BSK_hDFCGF_Proliferation: Cell Proliferation Assessment in the BioMAP Diversity Plus: hDFCGF Assay (AID 2283059); details: primary human foreskin fibroblasts;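 further: curves fitted for both rise and fall of signal versus DMSO baseline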
In short: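 Total protein read at 560 nm after 0.1% SRB staining of TCA-fixed human skin fibroblasts, […]. Activity is fitted in both directions relative to DMSO as baseline.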

[20] = read-out: Collagen III, COL3A1 (gene 1281); experiment: BSK_hDFCGF_CollagenIII: BioMAP Diversity Plus: hDFCGF Assay for Collagen III Biomarker Activity (AID 2283056); details: primary human foreskin fibroblasts; actives raise or lower the signal
In short: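 Human foreskin fibroblast primary cultures sampled 24 h after dosing; Collagen III quantified by ELISA. Signal fitted bidirectionally against DMSO baseline.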

Measured: AC50

CC[C@H](C)[C@@H](C(=O)O)n1sc2ccccc2c1=O
not listed: [18] | [19] | [20]
inactive: all other assays above

CN1CCC[C@H]1c1cccnc1
not listed: [18] | [19] | [20]
inactive: all other assays above

COc1ccc([N+](=O)[O-])cc1N
not listed: [20]
inactive: all other assays above

CCCCCCCCC(=O)O
not listed: [18] | [20]
inactive: all other assays above

CC(C)(C)c1cccc(C(C)(C)C)c1O
active: [12] 20 µM | [13] 37.8 µM | [20] 35.9 µM | [19] 35 µM | [17] 31 µM
not listed: [18]
inactive: all other assays above

CCCOC(=O)c1ccc(O)cc1
not listed: [18] | [19]
inactive: all other assays above

Cc1cc(C)c(O)c(C)c1
not listed: [19]
inactive: all other assays above

CCOC(=O)CC(O)(CC(=O)OCC)C(=O)OCC
not listed: [19]
inactive: all other assays above

CCN(CC)CCNc1ccc(CNC=O)c2sc3ccc(OC)cc3c(=O)c12
active: [2] 35.6 µM | [3] 12.3 µM | [4] 25.9 µM | [6] 26.9 µM | [7] 20 µM | [9] 20.3 µM | [10] 26.3 µM | [11] 31.2 µM | [12] 5.33 µM | [13] 15.5 µM | [14] 11.1 µM | [15] 12 µM | [18] 33.7 µM | [19] 6.31 µM | [17] 12.9 µM
inactive: [1] | [5] | [8] | [16]

CCCCOCCO
not listed: [18]
inactive: all other assays above

FC(F)(I)C(F)(F)C(F)(F)C(F)(F)C(F)(F)C(F)(F)I
inactive: [1] | [11] | [12] | [16]
active: [2] 30 µM [middle of 5 runs] | [4] 25.9 µM [middle of 5 runs] | [5] 22 µM [middle of 5 runs] | [6] 21.6 µM [middle of 5 runs] | [7] 13.6 µM [middle of 5 runs] | [8] 29.7 µM [middle of 5 runs] | [9] 17 µM [middle of 5 runs] | [10] 23.3 µM [middle of 5 runs] | [11] 17.8 µM and 50.8 µM and 7.99 µM | [12] 23.7 µM and 16.2 µM and 30 µM | [13] 5.72 µM [middle of 5 runs] | [14] 23.7 µM [middle of 5 runs] | [15] 19.8 µM [middle of 5 runs] | [18] 7.02 µM [middle of 5 runs] | [19] 2.06 µM [middle of 5 runs] | [17] 4.77 µM [middle of 5 runs]

CN1CCN(c2ccccc2/C=C2\SCCN(c3ccc(Cl)c(Cl)c3)C2=O)CC1
active: [5] 2.95 µM | [7] 20 µM | [10] 20 µM | [13] 30.7 µM | [17] 23.5 µM
not listed: [1] | [18] | [19] | [20]
inactive: all other assays above

NC(=O)N(O)[C@@H]1C=C[C@H](Oc2cccc(Oc3ccc(F)cc3)c2)C1
active: [3] 3.95 µM | [7] 7.17 µM | [11] 9.41 µM | [13] 20 µM | [17] 3.97 µM
not listed: [1] | [19] | [20]
inactive: all other assays above

Cc1oc(-c2ccccc2)nc1CCOc1ccc(C[C@H](Nc2ccccc2C(=O)c2ccccc2)C(=O)O)cc1
inactive: [2] | [8] | [9] | [11] | [12]
active: [3] 34.6 µM | [4] 30.8 µM | [5] 4.87 µM | [6] 32.4 µM | [7] 31.8 µM | [10] 32.3 µM | [13] 3.35 µM | [14] 31.2 µM | [15] 32.8 µM | [16] 1.85 µM | [18] 7.44 µM | [17] 3.14 µM

CC(C)(C)c1ccc(O)c(C(C)(C)C)c1
active: [2] 27.2 µM | [3] 9.55 µM | [4] 13.2 µM | [5] 12.3 µM | [6] 13.7 µM | [7] 11.4 µM | [8] 15.3 µM | [9] 12.4 µM | [10] 26.7 µM | [11] 35.9 µM | [12] 20 µM | [13] 10.1 µM | [14] 7.58 µM | [15] 29.1 µM | [20] 8.81 µM | [16] 13.2 µM | [17] 8.8 µM

COCC(C)OCC(C)O (stereo unspecified)
not listed: [1] | [19]
inactive: all other assays above

c1ccc2cc3c(ccc4ccccc43)cc2c1
active: [7] 3.12 µM | [11] 2.24 µM
not listed: [1] | [18]
inactive: all other assays above

CCCCCCCCCCCCCC[N+](C)(C)C
active: [2] 10.8 µM | [3] 5.99 µM | [4] 4.57 µM | [5] 8.07 µM | [6] 5.83 µM | [7] 5.31 µM | [8] 11.8 µM | [9] 2.89 µM | [10] 5.35 µM | [11] 5.06 µM | [12] 5.36 µM | [13] 5.92 µM | [14] 5.05 µM | [15] 9.9 µM | [16] 4.98 µM | [18] 14.1 µM | [17] 2.81 µM

c1ccc2c(c1)ccc1ccccc12
not listed: [1] | [18] | [20]
inactive: all other assays above

COC(=O)CCCCC(=O)OC
not listed: [1] | [18] | [19] | [20]
inactive: all other assays above

NCC(F)(F)C(F)(F)C(F)(F)C(F)(F)C(F)(F)C(F)(F)C(F)(F)F
not listed: [1] | [18] | [20]
inactive: all other assays above

CCCOc1sc(C(=O)N2CCC(c3cc(CN)ccc3F)CC2)c(C)c1Br
active: [2] 15.4 µM | [3] 4.87 µM | [4] 9.62 µM | [5] 27.1 µM | [6] 17.5 µM | [7] 7.94 µM | [8] 27.8 µM | [9] 11.9 µM | [10] 12.9 µM | [11] 32.6 µM | [12] 10.8 µM | [13] 10.4 µM | [14] 8.94 µM | [15] 18.6 µM | [20] 7.98 µM | [16] 5.12 µM | [18] 7.73 µM | [19] 3.1 µM | [17] 6.92 µM

CCCCCCCCCCCCN1CCCC1=O
active: [7] 32.7 µM | [10] 27.4 µM | [11] 27.9 µM | [13] 30.9 µM | [18] 34.6 µM | [19] 14.6 µM | [17] 31 µM
not listed: [1] | [20]
inactive: all other assays above
